Assay results taken from ChEMBL document CHEMBL4513146, “CO-ADD screening of Karazin Kharkiv National University (Ukraine) compounds”.
Potency and affinity values are given separately.

What was measured:
[1] = system: Klebsiella pneumoniae; settings: Concentration 32 ug.mL-1;; ASSAY_TEST Inhibition of Bacterial Growth; detection method Absorption (OD600); MEDIA CAMHB; plate type 384well; NBS; CORNING #3640; time 18 hr
[2] = system: Candida albicans; settings: Concentration 32 ug.mL-1; ASSAY_TEST Inhibition of Fungal Growth; detection method Absorption (OD530)
[3] = system: Cryptococcus neoformans; settings: Concentration 32 ug.mL-1; ASSAY_TEST Inhibition of Fungal Growth; detection method Resazurin; Absorption (OD600-OD570); plate type 384well; NBS; CORNING #3640

Row | Structure (SMILES) | Inhibition [1] | Inhibition [2] | Inhibition [3]
1 | Cc1ccc(NC(=O)Cn2c(=O)c3nnc(C(C)C)n3c3ccccc32)cc1C | 11.54% | 4.79% | -12.38%
2 | CSc1cccc(NC(=O)Cn2nc3ccc(-c4ccccc4)nn3c2=O)c1 | -3.17% | 3.96% | -8.45%
3 | COc1ccc(-n2ccn3c(-c4ccc([N+](=O)[O-])cc4)nnc3c2=O)cc1 | 13.7% | -0.61% | -26.2%
4 | COc1ccc(Cl)cc1NC(=O)CSc1nnc2c(=O)n(-c3ccc(C)c(C)c3)ccn12 | 15.8% | 0.63% | -9.59%
5 | COc1ccccc1NC(=O)Cn1nc2c3c4c(sc3ncn2c1=O)CCCC4 | 5.77% | 0.98% | -22.92%
6 | Cc1cccc(N(Cc2ccccc2F)S(=O)(=O)c2ccc3nncn3c2)c1 | -1.12% | 0.03% | -7.87%
7 | CCc1ccccc1Sc1nccn2c(=O)n(CC(=O)Nc3cc(C)ccc3C)nc12 | 13.72% | 1.62% | -13.69%
8 | CCc1ccc(N(Cc2cccc(F)c2)S(=O)(=O)c2cccn3c(C)nnc23)cc1 | 8.24% | 0.68% | -10.22%
9 | CC(C)CCn1c(=O)c2sccc2n2c(=O)n(CC(=O)N3CCC(Cc4ccccc4)CC3)nc12 | -9.97% | 0.93% | -41.06%
10 | COc1cccc(CSc2nnc3c(=O)n(-c4ccccc4OC)ccn23)c1 | 6.64% | 1.36% | -5.34%
11 | COc1ccc(NC(=O)Cn2nc3nc(N4CCOCC4)ccn3c2=O)cc1Cl | 17.46% | 1.98% | -8.34%
12 | COc1ccccc1-n1ccn2c(SCC(=O)Nc3ccc(C)cc3Cl)nnc2c1=O | 5.82% | 3.4% | -11.35%
13 | O=C(Cn1nc2ccc(SC3CCCCC3)nn2c1=O)NCc1ccc(Cl)cc1 | 12.01% | 5.78% | -20.43%
14 | Cc1ccc(Oc2nccn3c(=O)n(CC(=O)Nc4ccc(C)cc4Br)nc23)cc1 | 1.71% | 0.3% | -4.1%
15 | CCc1nnc2c(S(=O)(=O)N(Cc3cccc(C)c3)c3ccc(C(C)C)cc3)cccn12 | 14.47% | 4.99% | -9.13%
16 | CC(C)c1nnc2c(SCC(=O)Nc3cccc(Br)c3)nc3ccccc3n12 | 2.52% | 2.36% | -16.07%
17 | COc1cc(NC(=O)C(C)Sc2nnc3c(=O)n(-c4cccc(OC)c4)ccn23)cc(OC)c1 (stereo not given) | 2.2% | -0.84% | -10.32%
18 | Cc1ccc(-n2ccn3c(=O)n(Cc4c(F)cccc4Cl)nc3c2=O)cc1C | 16.81% | 1.02% | -16.44%
19 | CCc1nnc2c(S(=O)(=O)N(Cc3ccc(OC)c(F)c3)c3ccccc3)cccn12 | 7.72% | -1.05% | -3.11%
20 | CCOc1ccccc1NC(=O)Cn1nc2c3cc(-c4ccc(OC)cc4)nn3ccn2c1=O | 11.29% | 0.88% | -6.6%

Row | Structure (SMILES) | Inhibition [1] | Inhibition [2] | Inhibition [3]
21 | CCc1nnc2c(S(=O)(=O)N(Cc3cccc(F)c3)c3ccc(F)cc3)cccn12 | -0.41% | 1.06% | -2.23%
22 | COc1ccc(-c2cc3c4nn(CC(=O)Nc5cccc(C)c5)c(=O)n4ccn3n2)cc1 | 3.49% | 3.36% | -17.04%
23 | N#CCSc1nnc2c(=O)n(-c3ccc(Br)cc3)ccn12 | 12.03% | 1.63% | -7.07%
24 | COc1ccc(NC(=O)C(C)Sc2nnc3c(=O)n(-c4cccc(OC)c4)ccn23)cc1 (stereo not given) | 4.86% | -0.02% | -10.81%
25 | O=C(Cn1nc2c3sc(N4CCCC4)nc3ncn2c1=O)Nc1ccc(F)c(Cl)c1 | 20.21% | 4.41% | -11.29%
26 | O=C(Cn1nc2nc(Nc3ccc(F)cc3)ccn2c1=O)Nc1cc(F)ccc1F | 11.06% | 4.41% | -6.4%
27 | Cc1ccc(NC(=O)Cn2nc3ccc(SC(C)C)nn3c2=O)c(Cl)c1 | 9.56% | 10.62% | -1.74%
28 | O=c1n(Cc2ccc3c(c2)OCO3)nc2c(S(=O)(=O)N3CCCCC3)cccn12 | 10.73% | 3.52% | -6.79%
29 | Cc1cc2nn(CC(=O)Nc3ccc(F)c(F)c3)c(=O)n2c(Nc2ccc(C)c(F)c2)n1 | 13.08% | 3.82% | -7.92%
30 | Cc1ccc(-c2cc3c4nn(CC(=O)Nc5cc(Cl)ccc5C)c(=O)n4ccn3n2)cc1C | 6% | 4.85% | -8.51%
31 | CCc1ccc(N(Cc2cccc(OC)c2)S(=O)(=O)c2cccn3c(C)nnc23)cc1 | -1.7% | -0.37% | -7.84%
32 | COc1ccc(CNC(=O)Cn2nc3c(N4CCOCC4)nccn3c2=O)cc1 | 16.6% | 6.15% | -8.83%
33 | Cc1cc(C)cc(N(Cc2ccccc2)S(=O)(=O)c2cccn3c(C)nnc23)c1 | -0.64% | 2% | -6.56%
34 | Cc1ccc(C)c(NC(=O)Cn2nc3c(SCc4ccc(Cl)cc4)nccn3c2=O)c1 | 13.13% | 3.07% | -22.73%
35 | COc1ccccc1-n1ccn2c(SCC(=O)Nc3ccc4c(c3)OCCO4)nnc2c1=O | 16.4% | 6.52% | -7.16%
36 | Cc1ccc(Sc2ccc3nn(CC(=O)Nc4ccc(F)c(Cl)c4)c(=O)n3n2)cc1 | 6.66% | 6.36% | -7.28%
37 | CC(C)c1nnc2c(=O)n(CC(=O)Nc3ccc(C#N)cc3)c3ccccc3n12 | 6.44% | 0.24% | -24.39%
38 | CCOC(=O)c1ccc(NC(=O)Cn2nc3c4sc(N5CCCC5)nc4ncn3c2=O)cc1 | -7.55% | 32.94% | -7.69%
39 | CCCCc1ccc(NC(=O)Cn2nc3ccc(-c4ccc(C)c(C)c4)nn3c2=O)cc1 | 1.79% | 1.02% | -8.31%
40 | COc1ccc(NC(=O)c2ccc3nn(CC(=O)Nc4cc(Cl)ccc4OC)c(=O)n3c2)cc1 | 1.5% | 2.28% | -8.79%

Row | Structure (SMILES) | Inhibition [1] | Inhibition [2] | Inhibition [3]
41 | COc1ccc(-c2cc3c4nn(CC(=O)Nc5ccc(C)cc5C)c(=O)n4ccn3n2)cc1 | 11.47% | 2.57% | -20.53%
42 | O=C(Cn1nc2ccc(-c3ccc(Cl)cc3)nn2c1=O)NC1CCCC1 | 16.69% | 1.09% | -13.05%
43 | COc1cccc(C(=O)CSc2nnc3c(=O)n(-c4ccc(F)cc4)ccn23)c1 | 7.79% | 2.89% | -4.94%
44 | CC(C)c1ccc(NC(=O)Cn2nc3c(N4CCCCC4)nccn3c2=O)cc1 | 10.38% | 4.27% | -12.25%
45 | COc1ccc(-c2cc3c4nn(CC(=O)N5CCCc6ccccc65)c(=O)n4ccn3n2)cc1 | 10.34% | 3.82% | -13.79%
46 | CCCCn1c(=O)c2sccc2n2c(=O)n(CC(=O)c3cccc(OC)c3)nc12 | 13.89% | 1.56% | -15.97%
47 | Cc1nnc2ccc(S(=O)(=O)N(Cc3cccc(F)c3)c3ccc4c(c3)OCO4)cn12 | 1.28% | 3.36% | -7.24%
48 | Cc1ccccc1Oc1nccn2c(=O)n(CC(=O)Nc3ccc(Cl)c(Cl)c3)nc12 | 6.86% | 2.23% | -12.87%
49 | Cc1cc(C)cc(N(Cc2ccc(Cl)cc2)S(=O)(=O)c2cccn3c(C)nnc23)c1 | 4.19% | 0.27% | -8.23%
50 | CCc1ccccc1NC(=O)Cn1nc2c(Sc3ccc(C)cc3C)nccn2c1=O | 5.69% | 0.47% | -23.87%
51 | COc1ccc(N(Cc2cccc(C)c2)S(=O)(=O)c2ccc3nncn3c2)cc1 | -1.75% | 4.35% | -8.71%
52 | O=C(Cn1nc2nc(Nc3ccc(F)cc3)ccn2c1=O)NCC1CCCO1 (stereo not given) | 12.02% | 1.89% | -8.84%
53 | CCC(Sc1nnc2c(=O)n(-c3cccc(OC)c3)ccn12)C(=O)Nc1cc(OC)cc(OC)c1 (stereo not given) | 9.6% | -0.37% | -13.16%
54 | COc1ccccc1-n1ccn2c(SCC#N)nnc2c1=O | 22.72% | 4.95% | -18.74%
55 | O=C(CCc1nnc2c3cc(-c4ccc(F)cc4)nn3ccn12)N1CCC(Cc2ccccc2)CC1 | 4.22% | -1.12% | -13.61%
56 | CCOC(=O)c1ccccc1NC(=O)Cn1nc2c(Oc3cccc(C)c3C)nccn2c1=O | 7.42% | 0.56% | -7.85%
57 | Cc1nnc2ccc(S(=O)(=O)N(Cc3ccccc3)c3ccc(Cl)cc3)cn12 | 0.23% | -0.42% | -6.05%
58 | Cc1cccc(C)c1NC(=O)CSc1nc2ccccc2n2c(C)nnc12 | 9.22% | 0.67% | -4.49%
59 | Cc1[nH]c2ccccc2c1C(=O)CSc1nnc2c(=O)n(-c3ccc(F)c(F)c3)ccn12 | 14.26% | 1.72% | -11.39%
60 | Cc1cccc(C)c1NC(=O)CSc1nnc2ccc(C(=O)Nc3cccc(F)c3)cn12 | 10.23% | 10.31% | -3.65%
